In ChEMBL document CHEMBL1857833, “Screening and optimization of specific chemical series against human African Trypanosomiasis (HAT)”:
The campaign covered roughly 4,400 compounds. About 390 (8.9%) showed an effect of 50% or more. The sample holds strong results, similar compounds and a random draw of the others, so the mix is not that of the screen.

Test system: Trypanosoma brucei
Experiment: DNDI: Inhibition of Human African Trypanosomiasis, SBRI 427, in vitro at 2 ug.mL-1
Type: functional

Compound	% inhibition [%]
Cc1ccc(/C(=N/O)NC2CC2)c(Oc2cccc3cccnc23)n1	29
COc1ccc(CNCc2coc(-c3ccc(C(C)(C)C)cc3)n2)c(OC)c1	69
COc1ccccc1Oc1ncccc1/C(=N/O)NC1CCCC1	99
CC1CCC(N/C(=N\O)c2cccnc2Oc2ccc(F)cc2Cl)CC1 (stereo not given)	95
CC1CCC(N/C(=N\O)c2cccnc2OCC(C)(C)C)CC1 (stereo not given)	5
O/N=C(\NCC1CCCCC1)c1cccnc1Oc1ccc(-n2cncn2)cc1	90
CC(C)COc1ncccc1/C(=N/O)N1CCC(C)CC1	-1
Cc1ccc(/C(=N/O)NCc2c(F)cccc2F)c(Oc2cc(Cl)ccc2Cl)n1	35
C=C(C)CN(CC)Cc1coc(-c2cccc3ccccc23)n1	-7
COc1ccc(Oc2ncccc2/C(=N/O)NCC2CCCCC2)cc1	93
CC(C)C(C)NCc1coc(-c2ccc(C(C)(C)C)cc2)n1 (stereo not given)	72
O/N=C(\NC1CCCC1)c1ccc(Oc2cc(Cl)ccc2Cl)nc1	99
COc1ccc(-c2nc(CN3CCc4ccccc4C3)co2)cc1	-8
Cc1ccc(Oc2ncccc2/C(=N/O)N2CCC3CCCCC3C2)c2c1CCC2 (stereo not given)	-7
CC1CCC(N/C(=N\O)c2cccnc2Oc2ccc(-n3cncn3)cc2)CC1 (stereo not given)	98
Nc1cc(-c2ccccc2)n(Cc2coc(-c3ccc(OC(F)(F)F)cc3)n2)n1	-3
COc1cccc(-c2nc(CNCc3ccc(C(C)(C)C)cc3)co2)c1	5
COc1ccc(-c2nc(CNCc3ccc(C(C)(C)C)cc3)co2)cc1	4
CC1CCC(N/C(=N\O)c2ccc(Oc3c(F)c(F)cc(F)c3F)nc2)CC1 (stereo not given)	17
O/N=C(\NCC1CCCCC1)c1ccc(Oc2ccc(F)cc2)nc1	28
O/N=C(\NCc1ccccc1F)c1ccc(Oc2ccc(Cl)cc2)nc1	-6
C[C@@H]1C(NCc2coc(-c3ccccc3Br)n2)C[C@H]2C[C@@H]1C2(C)C (stereo not given in full)	100

Compound	% inhibition [%]
CC(C)c1ccc(Oc2ncccc2/C(=N/O)NCc2cccs2)cc1	100
O/N=C(\NCc1ccncc1)c1cccnc1Oc1ccc(F)cc1	2
CCOc1ccccc1CN/C(=N\O)c1ccc(C)nc1Oc1ccc(C)cc1C	99
CCOc1ccc(-c2nc(CNC(CC)COC)co2)cc1 (stereo not given)	21
Cc1ccc(/C(=N/O)N2CCC=N2)c(Oc2cccc(F)c2)n1	21
O/N=C(\NCC1CCCCC1)c1ccc(Oc2ccc(-n3ccnc3)cc2)nc1	78
FC(F)(F)c1ccc(CNCc2coc(-c3cccc4ccccc34)n2)cc1	3
C=CCN1CCN(/C(=N\O)c2ccc(C)nc2Oc2ccc(C)cc2C)CC1	14
O/N=C(\NCc1ccccc1)c1ccc(Oc2c(F)c(F)cc(F)c2F)nc1	30
COc1ccc(CCN(C)Cc2coc(-c3ccc(Br)cc3)n2)cc1OC	65
CCCN(Cc1coc(-c2cccc(F)c2)n1)CC1CC1	17
COCC(C)NCc1coc(-c2ccccc2Cl)n1 (stereo not given)	-6
CCOc1ccccc1CN/C(=N\O)c1ccnc(Oc2ccc(Cl)cc2)c1	7
CC1CC(N/C(=N\O)c2cccnc2Oc2ccc(C(C)C)cc2)CC(C)(C)C1 (stereo not given)	98
Cc1cn(Cc2coc(-c3ccc(Cl)cc3Cl)n2)cn1	2
CCOc1cccc(-c2nc(CNCCN3CCCC3)co2)c1	-12
Brc1ccccc1-c1nc(CNCc2cccc3ccccc23)co1	-1
CSc1ccc(Oc2ncccc2/C(=N/O)NCc2cccnc2)cc1C	10
CC(=O)c1ccc(N/C(=N\O)c2cccnc2Oc2ccccc2OCc2ccccc2)cc1	-2
CSc1ccccc1Oc1ncccc1/C(=N/O)NCc1c(F)cccc1F	58
c1csc(-c2nc(CN3CCCCCCC3)co2)c1	3
Oc1ccc(-c2nc(CN(Cc3ccccc3)c3ccccc3)co2)cc1	11

Compound	% inhibition [%]
CSc1ccc(Oc2cc(/C(=N/O)NC3CCc4ccccc43)ccn2)cc1 (stereo not given)	9
c1ccc(-c2cn(Cc3coc(-c4cccc5ccccc45)n3)cn2)cc1	-1
c1csc(-c2nc(CNC3CCc4ccccc43)co2)c1 (stereo not given)	-11
CCN(CC)c1cccc(Oc2ncccc2/C(=N/O)NCC2CC2)c1	6
COc1ccc(Oc2ncccc2/C(=N/O)NCc2ccco2)cc1	-14
Cc1ccc(Oc2nc(C)ccc2/C(=N/O)N2CCSC2)c(C)c1	26
CCOc1ccccc1Oc1ncccc1/C(=N/O)n1cnc(C)c1	16
COc1ccc(-c2nc(CN3CCN(c4ccccc4OC)CC3)co2)cc1	13
COc1ccc(-c2nc(Cn3nc(C)cc3C)co2)cc1	-6
CCc1ccc(Oc2ccc(/C(=N/O)NCc3c(F)cccc3F)cn2)cc1	22
CCCCCCC(C)NCc1coc(-c2cccc(C)c2)n1 (stereo not given)	0
Cc1cc(Oc2ccc(/C(=N/O)N3CCCCCC3)cn2)cc(C(C)C)c1	21
Cc1cc(C)cc(CN/C(=N\O)c2cccnc2Oc2ccc(Cl)cc2)c1	31
CCOc1ccccc1-c1nc(CNC2C[C@@H]3C[C@H]([C@H]2C)C3(C)C)co1 (stereo not given in full)	101
CC(C)(C)COc1ncccc1/C(=N/O)N1CCCC1	0
Cc1ccccc1-c1nc(CNCCN2CCOCC2)co1	6
CCN(CC)CCNCc1coc(-c2ccccc2Cl)n1	-11
Cc1cccc(N2CCN(Cc3coc(-c4ccccc4Cl)n3)CC2C)c1 (stereo not given)	-10
CCC(C)(C)N/C(=N\O)c1ccc(Oc2cc(C)cc(C(C)C)c2)nc1	91
O/N=C(\NC1CCc2ccccc21)c1cccnc1Oc1ccc(-n2cncn2)cc1 (stereo not given)	31
O/N=C(\NC1CCCC1)c1cccnc1Oc1ccc2c(c1)CCCC2	1
O/N=C(\NCc1ccncc1)c1ccc(Oc2c(F)c(F)cc(F)c2F)nc1	6

Compound	% inhibition [%]
CC1CCc2ccccc2N1/C(=N\O)c1ccc(Oc2cccc3c2OC(C)(C)C3)nc1 (stereo not given)	10
FC(F)(F)c1ccc(CNCc2coc(-c3cccs3)n2)cc1	-6
CC1CCCN1/C(=N\O)c1cccnc1Oc1ccc(Cl)cc1 (stereo not given)	-13
COCCN/C(=N\O)c1ccnc(Oc2cc(Cl)ccc2Cl)c1	27
Cc1cccc(-c2nc(CNC34C[C@H]5C[C@@H](C3)C[C@@H](C4)C5)co2)c1	35
CCC(CC)N/C(=N\O)c1cccnc1OCC1CCCCC1	98
CN(Cc1coc(-c2ccccc2F)n1)Cc1cccc2ccccc12	-49
Cc1ccc(Oc2ncccc2/C(=N/O)NCc2cc(F)ccc2F)c2c1CCC2	28
CCC(CC)CNCc1coc(-c2ccccc2Br)n1	1
CCOc1ccccc1-c1nc(CN2CCC=N2)co1	-3
CC1CC(C)CN(/C(=N\O)c2ccnc(Oc3cccc(F)c3)c2)C1 (stereo not given)	-1
C=CCN(C)Cc1coc(-c2ccc(OC)cc2)n1	18
FC(F)(F)Oc1ccc(CNCc2coc(-c3ccc(Br)cc3)n2)cc1	8
CCN(CCC#N)Cc1coc(-c2cccc3ccccc23)n1	10
CCOc1ccccc1-c1nc(CN[C@H](C)c2ccc(C)cc2)co1	10
COC(=O)c1cn(Cc2coc(-c3ccc(Br)cc3)n2)cn1	16
CC(C)COc1ncccc1/C(=N/O)Nc1ccccc1	5
CCc1ccc(Oc2ncccc2/C(=N/O)N2CC(C)CC(C)C2)cc1 (stereo not given)	15
COc1ccc(NCc2coc(-c3cccc(F)c3)n2)cc1	14
CCCC(CCC)NCc1coc(-c2ccc(OCC)cc2)n1	99
O/N=C(\NCc1ccccc1F)c1cccnc1OCC(F)(F)F	-12
CCOc1ccc(-c2nc(CNC3CCN(Cc4ccccc4)C3)co2)cc1 (stereo not given)	6

Compound	% inhibition [%]
CC(C)c1ccc(N/C(=N\O)c2ccnc(Oc3cccc(F)c3)c2)cc1	-2
CN(Cc1coc(-c2ccccc2Cl)n1)CC1OCCO1	8
Cc1ccccc1-c1nc(Cn2ncc3c2CCCC3)co1	-16
COc1ccc(Oc2nc(C)ccc2/C(=N/O)N2CCCCC2)cc1	28
CCOc1ccc(-c2nc(CN3CCN(C(=O)c4ccco4)CC3)co2)cc1	0
CC1CCCN1Cc1coc(-c2cccc3ccccc23)n1 (stereo not given)	39
Cc1ccccc1-c1nc(CN(Cc2ccccc2)C(C)C)co1	7
Cc1ccc(-c2nc(CN3CCN(c4ccc(F)cc4)CC3)co2)cc1	0
COc1ccc(-c2nc(CN3CCCCC3C)co2)cc1 (stereo not given)	12
CCCN(Cc1coc(-c2cccc(F)c2)n1)C(C)CC (stereo not given)	-4
COc1cccc(OC)c1CNCc1coc(-c2ccc(C(C)(C)C)cc2)n1	100
c1ccc(CNCc2coc(-c3cccc4ccccc34)n2)cc1	8
CC(NCc1coc(-c2ccc(O)cc2)n1)C1CCCCC1 (stereo not given)	0
Cc1ccc(Oc2nc(C)ccc2/C(=N/O)NCC2CCCCC2)c(C)c1	62
CCCN(Cc1coc(-c2cc(OC)c(OC)c(OC)c2)n1)c1ccccc1	1
Cc1ccc(Oc2cc(/C(=N/O)N3CCCCCC3)ccn2)c(C)c1	98
Cc1ccc(Oc2nc(C)ccc2/C(=N/O)NCc2ccco2)cc1	37
Cc1ccc(Oc2ncccc2/C(=N/O)NCC(C)C)c2c1CCC2	100
CC1CCCC(NCc2coc(-c3cccc4ccccc34)n2)C1C (stereo not given)	71
Cc1cc(C)cc(CN/C(=N\O)c2ccc(Oc3cccc(C)c3)nc2)c1	19
CN(CCC#N)Cc1coc(-c2cccc3ccccc23)n1	7
Cc1cc(C)cc(CN/C(=N\O)c2cccnc2Oc2ccc3ccccc3c2)c1	70
